# Screening data (PubChem BioAssay)
# CYP2C9 inhib – inhibitors of human CYP2C9 | CYP2C9 Supersomes, luciferin-H conversion, luminescence | inhibition, % at 5 µM | hit rate 20% among 96,000 | AID 777;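 active = blocking of liver enzyme CYP2C9 beyond about 50% at 5 µM, limit read from the data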
# CYP2C19 inh – human CYP2C19 inhibition; inhibition, % at 5 µM; P33261; CYP2C19 Supersomes, luciferin-H EGE luminescence, 30 min; AID 778; hit rate 21% among 96,000;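 active = CYP2C19 inhibition above a set limit at 5 µM in the primary screen, cut at about 50% in these data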;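 also: plate controls were negative control wells for no effect and 2.5 mM tranylcypromine positive control for full effect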
# Target sequence (P33261 whole entry, looked up): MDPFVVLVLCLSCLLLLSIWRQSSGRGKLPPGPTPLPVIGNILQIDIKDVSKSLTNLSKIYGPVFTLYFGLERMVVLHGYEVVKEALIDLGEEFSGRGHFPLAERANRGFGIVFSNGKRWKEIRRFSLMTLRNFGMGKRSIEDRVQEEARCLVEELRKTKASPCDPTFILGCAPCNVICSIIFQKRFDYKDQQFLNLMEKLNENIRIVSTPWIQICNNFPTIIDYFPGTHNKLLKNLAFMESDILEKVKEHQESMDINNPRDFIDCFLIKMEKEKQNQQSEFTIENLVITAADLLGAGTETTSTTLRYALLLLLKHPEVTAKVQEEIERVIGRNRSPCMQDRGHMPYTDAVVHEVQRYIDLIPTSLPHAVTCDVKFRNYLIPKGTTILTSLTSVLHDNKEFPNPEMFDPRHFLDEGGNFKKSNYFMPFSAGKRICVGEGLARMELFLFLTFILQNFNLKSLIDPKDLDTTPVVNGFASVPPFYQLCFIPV
# CYP2C9 activ – CYP2C9 (human) activation | P11712 | recombinant CYP2C9, luciferin-H conversion, luminescence; hits give high values; factor 1 = untreated enzyme, 0 = blocked | activation factor at 5 µM | hit rate 1.4% among 96,000;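 active = activation factor of 2 or more for CYP2C9 at a 5 µM dose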;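 also: 0 = sulfaphenazole-blocked wells and 1 = vehicle-only wells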
# Cav3 T inh – inhibitors of human Cav3.2 T-type calcium channel; hit rate 4% among 100,000; B-score at 10 µM; Cav3.2-expressing cells, Fluo-4 calcium fluorescence FDSS; hits give low values; O95180;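 active = single-dose well whose peak fluorescence ratio is a statistical outlier from its plate by either plate-standardised score or position-corrected B-score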
# CYP2C19 activ – increases human CYP2C19 enzyme activity; P33261; recombinant CYP2C19, luciferin-H EGE luminescence; hits give high values; 0 = fully inhibited enzyme, 1 = untreated enzyme; activation factor at 5 µM; 96,000 tested, under 10 active;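 active = activation factor of at least 2 at 5 µM in the primary screen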;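 also: 0 = wells with 2.5 mM tranylcypromine and 1 = vehicle-only wells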
# * marks the source's active call; other numbers are inactive results; . = not tested or not shown. A selection: hits, their analogues and other compounds. The true share with any hit is near 27%.
SMILES,CYP2C9 inhib,CYP2C19 inh,CYP2C9 activ,Cav3 T inh,CYP2C19 activ
CSC1=C(C#N)C(c2ccc3c(c2)OCO3)C2=C(CCCC2=O)N1 (stereo unspecified),.,.,.,-0.051,.
CCOc1ccc(N2CSC3=C(C#N)C(c4ccco4)CC(=O)N3C2)cc1 (stereo unspecified),33,7,0.7,-0.057,0.9
COc1ccc(OCCSc2n[nH]c(N)n2)cc1,25,45,0.8,-0.15,0.5
Cc1c(NS(=O)(=O)c2ccc3c(c2)c(=O)n(C)c(=O)n3C)c(=O)n(-c2ccccc2)n1C,6,1,0.9,.,1
CC(C)(C)c1ccc(OCCC(=O)NC2=NCCS2)cc1,-11,12,1.1,0.039,0.9
O=c1c2c(nc(NCCO)n1CC1CCCCC1)-c1ccccc1CC21CCCC1,100*,93*,0,-2.7,0.1
CCn1cc(C(=O)NCc2ccco2)c(=O)c2cc(S(=O)(=O)N3CCCCCC3)ccc21,86*,49,0.1,-2.2,0.5
COC(=O)[C@@]1(Cc2ccc(F)cc2)[C@H]2c3cc(C(=O)N4CCCC4)n(CCc4ccccn4)c3C[C@H]2CN1C(=O)c1ccccc1,.,.,.,-0.043,.
Cc1ccc(S(=O)(=O)Nc2ccc(-c3nc4cc(NS(=O)(=O)c5ccc(C)cc5)ccc4o3)cc2)cc1,97*,81*,0,-0.3,0.2
Cc1cccnc1NC(=O)COc1ccc2oc3c(c2c1)CCCC3,.,.,.,-5.6*,.
Cc1ccc(C2CC(=O)NC(SCC(=O)Nc3nccs3)=C2C#N)cc1 (stereo unspecified),65*,28,0.3,-2.1,0.7
Cc1ccccc1NS(=O)(=O)c1cc(C(=O)N2CCc3ccccc3C2)ccc1C,67*,54*,0.3,.,0.5
O=c1cc(NC2CCCCCC2)[nH]c(=O)[nH]1,-12,-14,1.1,0.41,1.1
CCCCOc1cccc(C(=O)N(Cc2cccs2)C2CCS(=O)(=O)C2)c1 (stereo unspecified),15,20,0.8,-2,0.8
O=C(NC1=NCCS1)c1nc(-c2ccccc2)n(-c2ccccc2)n1,25,4,0.8,-1.1,1
Fc1ccc(-c2cn3cc(C(F)(F)F)cc(Cl)c3n2)cc1,13,37,0.9,-2.3,0.6
CC1CCCCN1C(=O)Cn1c(=O)n(CCC(=O)NCc2ccco2)c(=O)c2sccc21 (stereo unspecified),9,-10,0.9,1.4,1.1
COc1ccccc1NC(=O)C(NC(=O)OC(C)(C)C)C(C)OCc1ccccc1 (stereo unspecified),23,22,0.8,-3,0.8
COC(=O)c1cc(OC)c(OC)cc1NC(=O)c1ccoc1C,-5,-5,1,0.16,1.1
Cc1nc2ccccc2c(=O)n1/N=C/c1ccccc1,18,41,0.8,-0.58,0.6
COc1ccc(-c2nc(NC(=O)c3cc(C(C)(C)C)nn3C)sc2C)cc1,-68,6,1.7,-2.6,0.9
Cn1c(=O)c2c(SCC(=O)Nc3ccc4c(c3)OCCO4)nc(CC(C)(C)C)nc2n(C)c1=O,74*,59*,0.3,-3.8,0.4
NC(=O)C(c1ccc(Cl)cc1)c1ccc(Sc2ccc(Cl)cc2)nn1 (stereo unspecified),44,63*,0.6,-4.3*,0.4
CCCN(CCC)S(=O)(=O)c1ccc(NS(=O)(=O)c2ccc(F)cc2)cc1,92*,46,0.1,-3.9*,0.5
Cn1nnnc1SCc1nc2ccccc2s1,-20,64*,1.2,-0.23,0.4
SMILES,CYP2C9 inhib,CYP2C19 inh,CYP2C9 activ,Cav3 T inh,CYP2C19 activ
c1ccc2nc(-c3nc4ccccc4[nH]3)ccc2c1,10,40,0.9,-0.11,0.6
Cc1c(/C=N/NC(=O)c2ccc3c(c2)OCO3)cnn1C,1,-7,1,0.081,1.1
Cc1noc(/C=C/N(C)C)c1S(=O)(=O)N1CCCC(C(=O)NC(C)c2ccccc2)C1 (stereo unspecified),68*,34,0.3,0.49,0.7
O=C1c2ccccc2C(Nc2ccc(S(=O)(=O)N3CCCCCC3)cc2)N1Cc1ccco1 (stereo unspecified),97*,36,0,-2.9,0.6
CCCOC(=S)N/C(=N\S(=O)(=O)c1ccccc1)c1ccccc1,67*,37,0.3,-3.1,0.6
Cc1ccc(NCN2C(=O)C3CC=CCC3C2=O)cc1 (stereo unspecified),.,.,.,0.75,.
Cc1ccc(NS(=O)(=O)c2cc(C(=O)N3CCc4ccccc4C3)ccc2Cl)cc1,48,44,0.5,-3.3,0.6
COC(=O)c1ccc(NS(=O)(=O)c2ccc3c(c2)oc(=O)n3C)cc1,90*,89*,0.1,0.035,0.1
CC(Oc1ccc2oc(-c3ccccc3)c(C(=O)O)c2c1)C(=O)O (stereo unspecified),-15,-20,1.1,-0.082,1.2
Cc1ccc2c(c1)N(CC(=O)NC1CCC(C)CC1)C(=O)CO2 (stereo unspecified),-6,62*,1.1,-0.28,0.4
O=C(COc1ccccc1)Nc1cccc(-c2nnc(-c3ccccc3)o2)c1,53*,35,0.5,0.4,0.6
c1ccc(-c2noc(-c3cccnc3)n2)nc1,3,25,1,-0.12,0.7
CCOC(=O)N1CCN(C(=O)CN(c2cccc(C)c2)S(=O)(=O)c2ccc(C)cc2)CC1,74*,72*,0.3,0.058,0.3
COCCn1c(C)cc(C(=O)COC(=O)CCN2C(=O)c3ccccc3C2=O)c1C,14,33,0.9,0.6,0.7
CCOc1cc(/C=N/NC(=O)CNc2ccc(C)cc2)ccc1OC(=O)c1ccccc1,21,7,0.8,-1.3,0.9
CC(=O)C1=C(O)C(=O)N(Cc2cccnc2)C1c1ccc(Cl)cc1Cl (stereo unspecified),.,.,.,0.067,.
CCOC(=O)c1[nH]c2ccc(OC)cc2c1NC(=O)CN1CCC2(CC1)OCCO2,12,35,0.9,2.4,0.6
Cc1cc(O)c(-c2n[nH]c3c2C(c2cccc(O)c2)N(Cc2cccnc2)C3=O)cc1Cl (stereo unspecified),67*,25,0.3,1.3,0.8
CCOC(=O)N1CCN(c2ccc(C(=O)c3ccccc3)cc2F)CC1,87*,76*,0.1,-1.5,0.2
COc1cccc(NC(=O)Nc2ccc3c(c2)N(C)C(=O)CS3)c1,-4,65*,1,-0.77,0.4
CCN(CC(=O)NCCc1ccccc1)S(=O)(=O)c1ccc(Br)cc1,-51,34,1.5,-1.1,0.7
CCC(C)C(=O)N1c2ccccc2C(=C2SC(C(=O)OC)=C(C(=O)OC)S2)C(=S)C1(C)C (stereo unspecified),72*,76*,0.3,-2,0.2
COC(=O)c1scc(C)c1NC(=O)C1CCCCC1,3,1,1,0.021,1
Cc1ccc(C(=O)O)cc1S(=O)(=O)N1CCOCC1,-16,4,1.2,0.11,1
Cc1[nH]n(-c2ccccc2)c(=O)c1C(C[N+](=O)[O-])c1ccc(Br)cc1 (stereo unspecified),95*,53*,0.1,-1.4,0.5
SMILES,CYP2C9 inhib,CYP2C19 inh,CYP2C9 activ,Cav3 T inh,CYP2C19 activ
CCCCN(C)C(=O)c1cc2cc3ccc(OC)cc3nc2s1,53*,56*,0.5,-0.016,0.4
CC(=O)c1c(C)[nH]c(C(=O)OCCCCN2C(=O)c3ccccc3C2=O)c1C,70*,40,0.3,-2.3,0.6
O=c1c2ccccc2nc2n1CC/C2=C/N1CCN(c2cccc(C(F)(F)F)c2)CC1,-16,8,1.2,0.18,0.9
CSc1nnc(Cc2sc(-c3ccccc3)nc2-c2ccccc2)o1,100*,89*,0,-2.1,0.1
O=C(COc1ccc(S(=O)(=O)NC2CCCCC2)cc1Cl)NCC1CCCO1 (stereo unspecified),90*,58*,0.1,1.1,0.4
CCNc1nc(NC(C)C)nc(Oc2ccc(/C=N/O)cc2)n1,69*,5,0.3,-1.8,0.9
O=C(CC(Sc1ccccc1)c1cccs1)c1ccco1 (stereo unspecified),95*,100*,0.1,-0.98,0
